Where “and” joins values, the source holds several entries; their conditions need not be identical. Equal values may be shown once. In all, about 5,500 compounds went through this assay and about 2,000 (36%) were called active. Another 18% or so got no clear call; they are omitted. Rule as the data show it: active = normalized growth mostly below about 0.91 (no sharp cut-off); inconclusive = no clear call, values can overlap the other calls; inactive = mostly above about 0.92. The list shows a part of the results.
Assay: chemical genetic growth profiling, strain panel (AID 1159580);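 also: tested at 20 µM; growth read once vehicle control cultures reached saturation at 30 °C; 1 = growth at the plate median or of vehicle wells; lower values mean less growth of the strain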
Conditions: S. cerevisiae deletion strains, growth OD

Measured: normalized growth

CNCCC=C1c2ccccc2CCc2ccccc21
active: locus YAL026C, strain drs2, stronger effect = lower value 0.854
inactive: locus YAL013W, strain DEP1, stronger effect = lower value 1.01 | locus YAL021C, strain ccr4, stronger effect = lower value 0.919 | locus YAL030W, strain snc1, stronger effect = lower value 0.975 | locus YAL040C, strain CLN3, stronger effect = lower value 1.01 | locus YBL061C, strain skt5, stronger effect = lower value 0.983 | locus YBR009C, strain hhf1, stronger effect = lower value 0.989 | locus YBR021W, strain FUR4, stronger effect = lower value 1.02 | locus YBR023C, strain chs3, stronger effect = lower value 0.956 | locus YBR171W, strain sec66, stronger effect = lower value 0.952 | locus YBR229C, strain ROT2, stronger effect = lower value 1.01 | locus YBR231C, strain swc5, stronger effect = lower value 0.996 | locus YBR279W, strain paf1, stronger effect = lower value 0.971 | locus YCL011C, strain gbp2, stronger effect = lower value 0.965 | locus YCL016C, strain dcc1, stronger effect = lower value 0.946 | locus YCL029C, strain bik1, stronger effect = lower value 1.04 | locus YCL061C, strain MRC1 (second series), stronger effect = lower value 0.998 | locus YCL061C, strain MRC1, stronger effect = lower value 0.981 | locus YCL069W, strain vba3, stronger effect = lower value 0.976 | locus YCR088W, strain abp1, stronger effect = lower value 0.978 | locus YDL005C, strain med2, stronger effect = lower value 0.955 | locus YDL035C, strain GPR1, stronger effect = lower value 1 | locus YDL040C, strain nat1, stronger effect = lower value 0.974 | locus YDL074C, strain BRE1, stronger effect = lower value 1.03 | locus YDL101C, strain DUN1, stronger effect = lower value 1.02 | locus YDL134C, strain PPH21, stronger effect = lower value 1.01 | locus YDL185W, strain tfp1, stronger effect = lower value 1.02 | locus YDL192W, strain arf1, stronger effect = lower value 1.02 | locus YDR001C, strain nth1, stronger effect = lower value 0.986 | locus YDR069C, strain doa4, stronger effect = lower value 0.929 | locus YDR101C, strain arx1, stronger effect = lower value 1.03 | locus YDR137W, strain rgp1, stronger effect = lower value 1.1 | locus YDR150W, strain NUM1, stronger effect = lower value 1.01 and 1 | locus YDR159W, strain sac3, stronger effect = lower value 0.955 | locus YDR162C, strain NBP2, stronger effect = lower value 1 | locus YDR195W, strain ref2 1 | locus YDR297W, strain sur2, stronger effect = lower value 0.99 | locus YDR318W, strain mcm21, stronger effect = lower value 1.03 | locus YDR334W, strain swr1, stronger effect = lower value 0.957 | locus YDR335W, strain msn5, stronger effect = lower value 0.963 | locus YDR363W, strain ESC2, stronger effect = lower value 0.951 | locus YDR388W, stronger effect = lower value 1.02 | locus YDR392W, strain spt3, stronger effect = lower value 0.939 | locus YDR502C, strain sam2, stronger effect = lower value 1.03 | locus YEL003W, strain gim4, stronger effect = lower value 0.972 | locus YEL037C, strain rad23, stronger effect = lower value 0.967 | locus YEL061C, strain CIN8 (second series), stronger effect = lower value 0.972 | locus YEL061C, strain CIN8, stronger effect = lower value 1.01 | locus YER002W, strain NOP16, stronger effect = lower value 1.03 | locus YER015W, strain faa2, stronger effect = lower value 0.978 | locus YER016W, strain bim1, stronger effect = lower value 0.97 | locus YER110C, stronger effect = lower value 1.01 | locus YER111C, strain swi4, stronger effect = lower value 0.953 | locus YER155C, strain BEM2 (second series), stronger effect = lower value 0.917 | locus YER155C, strain BEM2, stronger effect = lower value 1 | locus YER167W, strain BCK2, stronger effect = lower value 1 | locus YFR010W, strain ubp6, stronger effect = lower value 0.958 | locus YGL078C, strain dbp3, stronger effect = lower value 1.01 | locus YGL086W, strain mad1, stronger effect = lower value 1.01 | locus YGL167C, strain pmr1, stronger effect = lower value 0.971 | locus YGL173C, strain kem1, stronger effect = lower value 0.968 | locus YGL227W, strain vid30, stronger effect = lower value 0.966 | locus YGL240W, strain doc1, stronger effect = lower value 1.01 | locus YGL248W, strain PDE1, stronger effect = lower value 1.01 | locus YGL253W, strain hxk2, stronger effect = lower value 0.981 | locus YGR078C, strain PAC10, stronger effect = lower value 1.03 and 0.991 | locus YGR135W, strain pre9, stronger effect = lower value 1.02 | locus YGR229C, strain SMI1, stronger effect = lower value 1.03 and 0.97 | locus YGR252W, strain gcn5, stronger effect = lower value 1.14 | locus YHR013C, strain ard1, stronger effect = lower value 0.885 | locus YHR027C, strain rpn1, stronger effect = lower value 0.978 | locus YHR030C, strain SLT2, stronger effect = lower value 1.01 and 0.966 | locus YHR079C, strain IRE1 (second series), stronger effect = lower value 1.03 | locus YHR079C, strain IRE1, stronger effect = lower value 0.974 | locus YHR094C, strain hxt1, stronger effect = lower value 1.01 | locus YHR129C, strain ARP1, stronger effect = lower value 1.01 | locus YHR142W, strain chs7, stronger effect = lower value 0.961 | locus YHR200W, strain rpn10, stronger effect = lower value 1.02 | locus YIL066C, strain RNR3, stronger effect = lower value 1.02 | locus YIL073C, strain SPO22, stronger effect = lower value 1.09 | locus YIL125W, strain kgd1, stronger effect = lower value 1.01 | locus YIR030C, strain dcg1, stronger effect = lower value 1.02 | locus YJL092W, strain hpr5, stronger effect = lower value 0.991 | locus YJL095W, strain BCK1 (second series), stronger effect = lower value 0.965 | locus YJL095W, strain BCK1, stronger effect = lower value 1.01 and 0.961 | locus YJL115W, strain asf1, stronger effect = lower value 0.961 | locus YJL129C, strain trk1, stronger effect = lower value 0.978 | locus YJL134W, strain LCB3, stronger effect = lower value 1.01 | locus YJL154C, strain vps35, stronger effect = lower value 0.973 | locus YJL164C, strain tpk1, stronger effect = lower value 0.978 | locus YJL166W, strain qcr8, stronger effect = lower value 0.989 | locus YJL168C, strain set2, stronger effect = lower value 1.01 | locus YJL187C, strain SWE1 (second series), stronger effect = lower value 1.02 | locus YJR043C, strain POL32, stronger effect = lower value 1.02 | locus YJR066W, strain TOR1, stronger effect = lower value 0.923

— PubChem BioAssay AID1159580 (chemical genetic matrix, 2015)
